GAA inh – qHTS Assay for Inhibitors of Human alpha-Glucosidase as a Potential Chaperone Treatment of Pompe Disease. purified human GAA, 4-MU-alpha-glucoside fluorescence. Potency, µM (top dose mostly 76.9 µM), for the others: at the top dose activity change, negative = inhibition, hits mostly inhibitors. 200,000 compounds, 0.005% hits;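 also: potency is read from the fitted curve at half-maximal effect; plate controls were uninhibited enzyme wells for no effect and no-enzyme background for full effect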
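Endpoint fluorogenic read: 20 min room-temperature reaction of 4 nM human alpha-glucosidase with 400 uM 4-methylumbelliferyl-alpha-D-pyranoside, pH 5.0, quenched with 1M NaOH/1M glycine pH 10. AC50 from Hill modeling.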
GAA spleen mod – qHTS Assay for Inhibitors and Activators of Human alpha-Glucosidase From Spleen Homogenate; human spleen homogenate, 4-MU-alpha-glucoside fluorescence; Lysosomal alpha-glucosidase (Homo sapiens), P10253; Potency, µM (highest dose often 79.9 µM), inactives show at the top dose activity change, negative = inhibition, actives largely listed as inhibitors; AID 2112, 2009; 240,000 compounds, 0.006% hits;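 also: potency is read from the fitted curve at half-maximal effect; 0% = enzyme with vehicle and -100% = no enzyme basal signal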
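AC50 values come from Hill-equation fits of concentration-response data, normalized to no-enzyme and full-activity controls. Enzyme source: 1 ug human spleen homogenate; 1 mM fluorogenic 4-MU glucoside, pH 5.0 citrate buffer, 37 C, 40 min.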
GAA glycogen mod – qHTS Assay for Inhibitors and Activators of Human alpha-Glucosidase Cleavage of Glycogen; recombinant GAA, glycogen substrate, Amplex Red glucose oxidase fluorescence; Potency, µM (titrated, usually from 76.4 µM), for the others: top-dose activity change, negative = inhibition, most hits filed as inhibitors; 300,000 compounds, 0.38% hits; AID 2100, 2009;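 also: potency is read from the fitted curve at half-maximal effect; 0% = full enzyme reaction and -100% = no-enzyme basal signal; the screen sought inhibitors and activators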
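qHTS, 1536-well; enzyme 4 nM final; cpd up to 77 uM; substrate bovine liver glycogen 30 ug; 50 mM citrate/phosphate pH 5.0, 0.01% Tween-20; 37 C, 40 min; Amplex Red detection 45 min RT; Hill fit → AC50.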
GLA inh pH 4.5 – qHTS Assay for Inhibitors of Human alpha-Galactosidase at pH 4.5; 230,000 tested, under 10 active; activity change, negative = inhibition, % at 105 µM; AID 1467, 2008; Alpha-galactosidase A (Homo sapiens), P06280; purified enzyme, 4-MU-alpha-Gal fluorescence, pH 4.5;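 also: 0% = full activity with enzyme and -100% = basal without enzyme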
N370S GC – qHTS Assay for Inhibitors and Activators of N370S glucocerebrosidase as a Potential Chaperone Treatment of Gaucher Disease; Lysosomal acid glucosylceramidase (Homo sapiens), P04062; N370S GC spleen homogenate, 4MU-glucoside fluorescence; Potency, µM (highest dose often 59.4 µM), without a hit: at the top dose activity change, negative = inhibition, usual class: inhibitors; 330,000 compounds, 0.092% hits; AID 2101, 2009;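 also: potency is read from the fitted curve at half-maximal effect; 0% = full enzyme activity and -100% = no enzyme basal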
aGal spleen mod – qHTS Assay for Inhibitors and Activators of Human alpha-Galactosidase From Spleen Homogenate; Potency, µM (doses to about 80 µM), for the others: at the top dose activity change, negative = inhibition, actives largely listed as inhibitors; 240,000 compounds, 0.008% hits; human spleen homogenate, 4MU-alpha-Gal fluorescence, 40 min;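 also: potency is read from the fitted curve at half-maximal effect; 0% = enzyme with vehicle and -100% = no enzyme basal signal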
Target sequence (P06280 32-429 limits assumed): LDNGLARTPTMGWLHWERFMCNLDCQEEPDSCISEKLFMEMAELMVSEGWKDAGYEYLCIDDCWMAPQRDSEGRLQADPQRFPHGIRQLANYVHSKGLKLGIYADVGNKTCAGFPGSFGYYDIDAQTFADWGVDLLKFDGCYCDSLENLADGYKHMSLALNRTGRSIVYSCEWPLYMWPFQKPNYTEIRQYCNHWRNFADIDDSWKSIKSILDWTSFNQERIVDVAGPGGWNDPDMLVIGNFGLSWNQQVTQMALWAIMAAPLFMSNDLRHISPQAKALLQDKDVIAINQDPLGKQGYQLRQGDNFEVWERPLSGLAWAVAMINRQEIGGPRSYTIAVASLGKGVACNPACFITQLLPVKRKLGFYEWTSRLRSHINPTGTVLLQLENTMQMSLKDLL
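Spleen homogenate 1 ug + cpd (titration) + 4-MU-alpha-D-galactopyranoside 1 mM; 37C 40 min; 50 mM citrate/phosphate pH 5.0, 0.01% Tween-20; stop pH 10; fluorescence 365/440; AC50 via Hill.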
Numbers without * were called inactive; u = inconclusive; x = not tested or not shown; [ ] = remark or other dose. This is a sample that favours compounds with a hit; in the whole collection about 0.43% have one here. Calls follow the shape of the dose curve; as a rule, active = well fitted curve in the direction sought with a large enough effect; inconclusive = small, poorly fitted or top-dose-only effect, or another doubt; inactive = no such curve, though single readings can be large; an effect the other way counts as inactive or inconclusive.

SMILES | GAA inh | GAA spleen mod | GAA glycogen mod | GLA inh pH 4.5 | N370S GC | aGal spleen mod
CNC(=O)CN1C(=O)c2cccc3cccc1c23 | -1% | -13% | 6% | -1 | 3% | -11%
Oc1cccc(Nc2nc(-c3ccccc3)nc3ccccc23)c1 | x | x | -6% | x | 2.8µM* | x
CN1c2ccccc2C(C)(C)[C@]12C=Cc1cc(O)ccc1O2 | -5% | -6% | 7.9µM* | -3 | -22% | -4%
CNC(=S)Nc1ccc(Nc2ccccc2)cc1 | 7% | -2% | 25µM* | 5 | 0% | 0%
Cc1cc(C)cc(N(CC(=O)Nc2cccc(C)c2C)S(=O)(=O)c2c(C)[nH]c(=O)[nH]c2=O)c1 | x | x | 12%[76.3 µM] | x | 2.5µM* | x
CC(=O)Nc1ccc(NC(C)=O)s1 | 2% | -8% | 8.9µM* | 5 | -11% | 4%
COc1ccc(Br)cc1/C=N/N1C(=O)CSC1=S | x | x | 5% | x | -2% | x
CCOC(=O)c1ccc(S(=O)(=O)Nc2ccc3cn[nH]c3c2)cc1 | -7% | 2% | -10% | -8 | -5% | 6%
Cc1oc(-c2ccccc2F)nc1CS(=O)(=O)CC(=O)NCCCc1ccccc1 | u | -5% | 3% | 0 | 9% | -1%
O=C(C1CCCO1)N1CCN(C(=S)Nc2ccc(Cl)cc2)CC1 (configuration not stated) | -6% | 1% | 14% | -3 | -1% | u
Clc1ccc(-c2nc3ccccn3c2Nc2ccc3c(c2)OCCO3)s1 | x | x | 10µM* | x | x | x
Cc1cccc(Nc2nc(-c3ccc(O)cc3O)cs2)n1 | x | x | 40µM* | x | -1% | x
CC1(C)CC(=O)CC(C2(O)C(=O)N(Cc3ccccc3)c3ccccc32)O1 (configuration not stated) | u | -8% | 10% | 3 | 4% | -3%
N#C/C(=N/Nc1ccc(OC(F)(F)F)cc1)C(N)=S | -18% | -4% | u | -4 | -11% | 0%
Fc1ccc(NC(=S)NC2CC3CCCC(C2)N3Cc2cccs2)cc1 (configuration not stated) | 5% | 5% | -5% | -2 | 4% | 6%
COc1ccccc1NC(=O)c1sc2nc3n(c(=O)c2c1C)CCC3 | x | x | -7%[76.3 µM] | x | 4% | x
CC(=O)c1cccc(NC(=O)c2ccc3c(c2)CCN3S(=O)(=O)c2ccccc2)c1 | x | x | 4%[76.3 µM] | x | -10% | x
COc1ccc(-c2nc3cnc(N4CCN(C)CC4)nc3n(C3CC3)c2=O)cc1 | x | 5% | x | x | -1% | 20%
Cc1ccc(C(=O)Nc2ccc3c(c2)OCO3)o1 | -14% | -4% | 2% | 0 | 3% | -6%
Cc1cc(C)cc(N(CC(=O)Nc2ccc(Br)cc2)S(=O)(=O)c2c(C)[nH]c(=O)[nH]c2=O)c1 | x | x | x | x | 1.6µM* | x
CC(=O)/C(=N/Nc1ccccc1C)N1CCOCC1 | -4% | -3% | 13µM* | -27 | -1% | 9%
O=C(/C=C/c1ccc(O)c(O)c1)NC(=O)c1ccccc1O | x | 4% | 3.5µM* | -5 | -24% | 11%
C=CCOc1cccc(NC(=O)c2ccccc2SC)c1 | u | 0% | -7% | 6 | 10% | 6%
COc1ccc(N(CC(=O)Nc2cccc(C)c2C)S(=O)(=O)c2c(C)[nH]c(=O)[nH]c2=O)cc1 | x | 1% | 4% | 1 | 2% | 10%
CCN(CC)c1ccc(NC(=O)CSc2nnc(C)c(=O)[nH]2)cc1 | x | x | 25µM* | x | x | x
CS(=O)(=O)NNC(=O)c1cc2cc3ccccc3nc2s1 | -6% | 5% | 16µM* | -2 | 7% | 5%
O=C1CCCc2nc(N3CCN(C(c4ccccc4)c4ccccc4)CC3)ncc21 | -4% | -14% | -5% | -13 | 4% | 0%
